What was measured:
Assay in all cases: log2 ratio of Biotin-Ahx-Ub-VS probe labelling (fragment/DMSO); higher = less target engagement (more negative = stronger competition), active = hit call of the paper (q ≤ 0.05, log2 ratio ≤ -1)
Conditions in all cases: compound concentration: 200 uM; treatment time: 3 h
OTUD6B = target: T1, OTUD6B (UniProt Q8N6M0)
T1 sequence (whole entry): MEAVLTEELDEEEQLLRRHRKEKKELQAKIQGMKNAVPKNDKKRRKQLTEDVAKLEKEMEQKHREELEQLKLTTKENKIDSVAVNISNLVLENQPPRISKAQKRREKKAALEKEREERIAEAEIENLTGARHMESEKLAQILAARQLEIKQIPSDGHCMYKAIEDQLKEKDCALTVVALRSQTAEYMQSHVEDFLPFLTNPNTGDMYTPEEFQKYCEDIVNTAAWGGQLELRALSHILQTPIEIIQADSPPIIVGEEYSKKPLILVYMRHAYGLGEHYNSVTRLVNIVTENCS
Method in brief: (§1)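 Average log2 ratios of fragment over vehicle were obtained by unpaired t-test from global-median-normalised Spectronaut label-free quantities. Proteins with ≥2 unique peptides were included. HEK293T lysate (495 µg per sample) was treated in triplicate with fragment at 200 µM or vehicle for 3 h, then with Biotin-Ahx-Ub-VS at 0.5 µM final for 1 h, and labelled DUBs were NeutrAvidin-enriched and run by diaPASEF LC-MS/MS.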

OTUD7B = target: T2, OTUD7B (UniProt Q6GQQ9)
T2 sequence (whole entry): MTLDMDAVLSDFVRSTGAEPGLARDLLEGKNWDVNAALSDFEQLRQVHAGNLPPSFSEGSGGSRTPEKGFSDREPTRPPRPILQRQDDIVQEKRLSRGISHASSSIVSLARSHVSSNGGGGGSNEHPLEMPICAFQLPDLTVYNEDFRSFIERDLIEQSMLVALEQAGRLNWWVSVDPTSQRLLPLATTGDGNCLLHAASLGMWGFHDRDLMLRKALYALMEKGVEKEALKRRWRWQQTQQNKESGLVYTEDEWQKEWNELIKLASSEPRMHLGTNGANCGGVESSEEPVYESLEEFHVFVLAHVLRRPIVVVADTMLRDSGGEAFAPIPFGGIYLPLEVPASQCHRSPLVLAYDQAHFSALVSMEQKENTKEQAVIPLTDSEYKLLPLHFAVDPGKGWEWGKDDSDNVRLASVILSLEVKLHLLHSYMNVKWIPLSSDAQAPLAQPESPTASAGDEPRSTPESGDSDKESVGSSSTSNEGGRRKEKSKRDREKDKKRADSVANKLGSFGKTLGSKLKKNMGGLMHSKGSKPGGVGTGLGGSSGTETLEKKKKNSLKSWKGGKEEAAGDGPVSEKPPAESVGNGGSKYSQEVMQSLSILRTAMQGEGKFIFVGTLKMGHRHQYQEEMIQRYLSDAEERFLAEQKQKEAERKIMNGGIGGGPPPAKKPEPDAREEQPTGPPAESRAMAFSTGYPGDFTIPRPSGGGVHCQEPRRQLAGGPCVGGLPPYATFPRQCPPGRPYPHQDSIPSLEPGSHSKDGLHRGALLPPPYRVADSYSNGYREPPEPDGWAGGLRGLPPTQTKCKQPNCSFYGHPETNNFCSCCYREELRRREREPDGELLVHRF
Method in brief: as §1

PRPF8 = PRPF8 (UniProt Q6P2Q9)
Method in brief: as §1

PSMD7 = target: T3, PSMD7 (UniProt P51665)
T3 sequence (whole entry): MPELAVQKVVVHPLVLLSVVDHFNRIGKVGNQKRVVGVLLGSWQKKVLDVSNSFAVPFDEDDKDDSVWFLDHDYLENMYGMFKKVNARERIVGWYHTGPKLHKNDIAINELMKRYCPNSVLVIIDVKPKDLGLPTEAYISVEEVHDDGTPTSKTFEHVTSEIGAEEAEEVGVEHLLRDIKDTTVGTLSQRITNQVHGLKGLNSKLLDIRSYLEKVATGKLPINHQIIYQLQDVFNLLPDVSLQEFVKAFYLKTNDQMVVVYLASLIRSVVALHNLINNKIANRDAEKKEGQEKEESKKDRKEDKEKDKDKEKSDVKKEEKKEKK
Method in brief: as §1

UCHL1 = UCHL1 (UniProt P09936)
Sequence of UCHL1 (P09936 whole entry, looked up): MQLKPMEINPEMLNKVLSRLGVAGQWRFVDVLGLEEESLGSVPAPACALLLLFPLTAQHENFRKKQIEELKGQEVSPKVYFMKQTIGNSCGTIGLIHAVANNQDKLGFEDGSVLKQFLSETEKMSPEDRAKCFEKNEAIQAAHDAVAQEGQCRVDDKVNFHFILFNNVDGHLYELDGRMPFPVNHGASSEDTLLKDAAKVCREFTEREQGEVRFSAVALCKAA
Method in brief: as §1

UCHL3 = target: T4, UCHL3 (UniProt P15374)
T4 sequence (whole entry): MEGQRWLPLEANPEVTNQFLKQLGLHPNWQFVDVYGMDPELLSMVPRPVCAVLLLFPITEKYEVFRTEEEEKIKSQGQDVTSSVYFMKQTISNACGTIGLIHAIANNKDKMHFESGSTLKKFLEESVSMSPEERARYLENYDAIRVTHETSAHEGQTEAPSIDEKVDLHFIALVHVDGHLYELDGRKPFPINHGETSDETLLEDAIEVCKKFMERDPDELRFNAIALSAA
Method in brief: as §1

UCHL5 = target: T5, UCHL5 (UniProt Q9Y5K5)
T5 sequence (whole entry): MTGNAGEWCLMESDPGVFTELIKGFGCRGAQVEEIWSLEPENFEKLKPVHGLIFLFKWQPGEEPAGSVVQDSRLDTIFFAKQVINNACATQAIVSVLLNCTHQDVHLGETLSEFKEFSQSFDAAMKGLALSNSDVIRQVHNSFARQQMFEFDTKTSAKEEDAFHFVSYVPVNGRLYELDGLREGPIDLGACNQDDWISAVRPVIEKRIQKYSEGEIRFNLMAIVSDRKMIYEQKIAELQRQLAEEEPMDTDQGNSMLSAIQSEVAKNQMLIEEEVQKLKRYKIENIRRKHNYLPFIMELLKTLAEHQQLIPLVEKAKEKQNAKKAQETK
Method in brief: as §1

USP10 = USP10 (UniProt Q14694)
Sequence of USP10 (Q14694 whole entry): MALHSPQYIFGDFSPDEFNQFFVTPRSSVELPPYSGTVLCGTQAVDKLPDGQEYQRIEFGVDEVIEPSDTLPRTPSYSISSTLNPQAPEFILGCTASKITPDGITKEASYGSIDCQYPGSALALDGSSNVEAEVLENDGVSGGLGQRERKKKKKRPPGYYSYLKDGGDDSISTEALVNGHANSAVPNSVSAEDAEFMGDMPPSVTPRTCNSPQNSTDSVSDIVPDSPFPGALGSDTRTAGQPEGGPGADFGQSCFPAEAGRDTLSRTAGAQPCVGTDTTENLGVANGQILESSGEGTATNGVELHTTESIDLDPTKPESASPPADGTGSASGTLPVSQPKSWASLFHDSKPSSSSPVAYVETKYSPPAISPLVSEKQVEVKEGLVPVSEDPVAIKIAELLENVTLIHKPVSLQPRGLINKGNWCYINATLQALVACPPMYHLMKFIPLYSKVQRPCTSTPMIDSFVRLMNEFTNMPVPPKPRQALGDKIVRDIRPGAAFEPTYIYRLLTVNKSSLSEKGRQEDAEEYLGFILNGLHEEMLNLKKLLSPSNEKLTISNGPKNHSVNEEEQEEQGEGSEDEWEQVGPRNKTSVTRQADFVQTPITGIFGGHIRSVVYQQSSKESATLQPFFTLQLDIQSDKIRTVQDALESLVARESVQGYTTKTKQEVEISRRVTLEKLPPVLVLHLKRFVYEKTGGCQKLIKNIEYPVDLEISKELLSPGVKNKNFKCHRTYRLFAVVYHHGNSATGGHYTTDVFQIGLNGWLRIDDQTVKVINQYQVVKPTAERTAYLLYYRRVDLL
Method in brief: as §1

USP15 = target: T6, USP15 (UniProt Q9Y4E8)
T6 sequence (whole entry): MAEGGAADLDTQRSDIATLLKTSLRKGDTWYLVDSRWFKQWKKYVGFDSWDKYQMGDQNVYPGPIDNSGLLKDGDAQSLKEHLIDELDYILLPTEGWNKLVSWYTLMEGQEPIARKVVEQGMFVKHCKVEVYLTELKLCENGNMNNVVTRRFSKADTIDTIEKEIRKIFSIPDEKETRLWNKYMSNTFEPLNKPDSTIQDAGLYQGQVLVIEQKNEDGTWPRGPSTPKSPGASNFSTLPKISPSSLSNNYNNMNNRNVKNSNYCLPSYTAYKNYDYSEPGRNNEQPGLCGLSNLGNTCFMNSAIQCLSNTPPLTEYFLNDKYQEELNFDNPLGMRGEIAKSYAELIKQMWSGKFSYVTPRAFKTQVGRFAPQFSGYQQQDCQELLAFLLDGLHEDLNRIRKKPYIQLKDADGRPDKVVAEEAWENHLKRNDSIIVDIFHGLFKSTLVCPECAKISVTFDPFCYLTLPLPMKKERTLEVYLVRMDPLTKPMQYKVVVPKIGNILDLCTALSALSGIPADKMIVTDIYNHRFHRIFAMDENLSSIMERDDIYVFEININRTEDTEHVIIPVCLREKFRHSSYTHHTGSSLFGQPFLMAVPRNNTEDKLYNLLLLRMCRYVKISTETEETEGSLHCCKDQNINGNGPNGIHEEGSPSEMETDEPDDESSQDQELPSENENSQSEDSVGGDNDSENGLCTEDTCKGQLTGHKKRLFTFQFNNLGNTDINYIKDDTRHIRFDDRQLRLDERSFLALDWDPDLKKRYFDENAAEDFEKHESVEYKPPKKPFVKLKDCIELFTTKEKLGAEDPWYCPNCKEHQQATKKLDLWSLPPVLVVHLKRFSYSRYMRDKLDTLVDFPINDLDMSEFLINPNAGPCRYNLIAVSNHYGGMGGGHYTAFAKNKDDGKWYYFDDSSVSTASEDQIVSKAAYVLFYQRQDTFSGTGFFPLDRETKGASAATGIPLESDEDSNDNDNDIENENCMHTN
Method in brief: as §1

USP16 = USP16 (UniProt Q9Y5T5)
Sequence of USP16 (Q9Y5T5 whole entry, looked up): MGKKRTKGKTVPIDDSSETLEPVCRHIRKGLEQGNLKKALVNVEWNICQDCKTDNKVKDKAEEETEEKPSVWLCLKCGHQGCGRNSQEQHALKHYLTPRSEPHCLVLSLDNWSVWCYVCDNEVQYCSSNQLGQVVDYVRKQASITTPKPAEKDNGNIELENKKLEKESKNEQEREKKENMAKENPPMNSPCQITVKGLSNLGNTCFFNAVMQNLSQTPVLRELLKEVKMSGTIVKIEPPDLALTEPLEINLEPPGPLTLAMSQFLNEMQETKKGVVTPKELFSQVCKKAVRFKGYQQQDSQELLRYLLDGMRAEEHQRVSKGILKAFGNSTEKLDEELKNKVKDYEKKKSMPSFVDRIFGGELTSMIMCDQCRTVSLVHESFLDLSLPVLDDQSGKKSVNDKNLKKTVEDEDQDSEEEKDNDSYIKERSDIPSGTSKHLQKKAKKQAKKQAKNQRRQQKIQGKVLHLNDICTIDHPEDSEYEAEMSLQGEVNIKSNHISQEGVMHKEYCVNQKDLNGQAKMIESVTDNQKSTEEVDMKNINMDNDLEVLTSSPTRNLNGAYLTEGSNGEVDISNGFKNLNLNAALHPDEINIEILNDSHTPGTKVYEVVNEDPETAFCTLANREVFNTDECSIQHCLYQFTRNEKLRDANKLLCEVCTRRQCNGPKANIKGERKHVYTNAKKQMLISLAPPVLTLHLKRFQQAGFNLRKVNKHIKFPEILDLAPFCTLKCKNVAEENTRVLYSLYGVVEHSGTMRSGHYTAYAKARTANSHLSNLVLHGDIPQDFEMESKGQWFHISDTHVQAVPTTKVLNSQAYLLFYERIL
Method in brief: as §1

Measured: log2 ratio of Biotin-Ahx-Ub-VS probe labelling

Cl.O=C(CCl)N1CCC(Cc2nccs2)C1 (stereo not given)
active: UCHL1 -1.01
inactive: OTUD6B -0.205 | OTUD7B -0.436 | PRPF8 -0.0505 | PSMD7 -0.315 | UCHL3 -0.0765 | UCHL5 -0.293 | USP10 0.0972 | USP15 -0.249 | USP16 0.355

Source: the supplement of paper PMC11732987, “Enantioselective OTUD7B fragment discovery through chemoproteomics screening and high-throughput optimisation” (Communications Chemistry, 2025)
